Compounds with a hit are over-represented: about 3.4% of the library has one in this group of screens.
esBAF inh – inhibitors of esBAF chromatin remodeling in mouse ES cells | reporter increase, % at 12.5 µM | hit rate 2% among 350,000 | Bmi1-luciferase knock-in reporter, 24 h; 100% = twice the neutral-well signal | AID 602393; in the data active means activation above about 40%; inconclusive means no clear call, values can overlap the other calls;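 further: 0% = median of the plate's neutral control wells and 100% = double that signal; a rise in the Bmi1 reporter signal indicates esBAF inhibition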
Vif imaging – blocks HIV Vif function; HEK293T cells, Vif self-association by quenched fluorescence, imaging, 24 h; inhibition, % at 7.49 µM; hit rate 0.35% among 340,000; AID 602346; in the data active means inhibition above about 50%, passing the limit was not always enough; inconclusive means no clear call, values can overlap the other calls; inactive means below about 31%
HSF1 inh – HSF1 inhibition | NIH3T3-HGL HSE-luciferase, MG132-induced, luminescence 8 h; active compounds read low | activity change, negative = inhibition, % at 7.5 µM (by protocol) | hit rate 0.77% among 300,000;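 active means more than half of replicate wells show activity change below -50%, luminescence cut by over half; inconclusive means some wells, but at most half, below -50%; inactive means no replicate well below -50%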;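 further: luciferase reports HSF-1 transcriptional activity via heat shock element; 0% = median of DMSO wells and -100% = zero luminescence signal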
HSF1 activator – increases HSF-1 driven luciferase reporter signal; NIH3T3-HGL HSF-1 luciferase reporter, MG132, 8 h; 100% = twice DMSO control signal; activation, % at 9 µM; hit rate 1.7% among 300,000;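 active means mean replicate activation of at least 50% with a set share of replicates each reaching 50%; inconclusive means only one of those two conditions met; inactive means mean below 50% and too few replicates reaching it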;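 further: 0% = median of the neutral control wells and 100% = twice that signal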
esBAF Ring1 qPCR – esBAF inhibition confirmed by Ring1 de-repression; fold change at 33 µM; mouse ESC E14, Ring1 mRNA RT-qPCR fold change; 550 tested, under 10 active; AID 743176; shares compounds with esBAF inh;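 active means Ring1 gene expression raised more than 2-fold over untreated cells in both replicates at either tested dose; inconclusive means only one replicate above 2-fold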;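 further: Ring1 transcript normalised to actin housekeeping signal by TaqMan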
Fgf4 repress – esBAF inhibition confirmed by Fgf4 repression; hit rate 4% among 550; shares compounds with esBAF inh; mouse ESC E14, Fgf4 mRNA qPCR fold change; active compounds read low; Fgf4 expression fold change at 33 µM;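 active means Fgf4 expression under 0.8 fold of control in both repeat measurements at one or both tested doses; inconclusive means under 0.8 fold in just a single repeat measurement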;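 further: Fgf4 transcript normalised to actin in duplex TaqMan qPCR; cells exposed to compound for 24 h before lysis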
esBAF Bmi1 qPCR – de-represses Bmi1 in mouse ESCs, confirming esBAF inhibition | shares compounds with esBAF inh | mouse ESE14 ES cells, Bmi1 mRNA qPCR fold; active compounds read high | fold change at 33 µM | 550 tested, under 10 active | AID 743180;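 active means Bmi1 expression fold change above 6 at either tested concentration, seen in replicate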;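 further: higher fold means more Bmi1 de-repression and stronger esBAF inhibition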
A549 tox SP – kills or reduces viability of A549 cells; 550 tested, under 10 active; shares compounds with esBAF inh; A549 cytotoxicity, plate reader; cell viability change % (negative = cytotoxic), % at 25 µM, hits read low; call rule not given here
HepG2 cytotox SP – HepG2 cell cytotoxicity at single point; activity change, negative = inhibition, % at 25 µM; hit rate 4% among 550; shares compounds with esBAF inh; plate reader; active compounds read low; in the data active means activity change below about -50%
HEK293 tox SP – HEK293 cell cytotoxicity at single point; shares compounds with esBAF inh; plate reader; activity change, negative = inhibition, % at 25 µM, hits read low; hit rate 3% among 550; AID 743190; in the data active means activity change below about -38%, passing the limit was not always enough
* hit, by the source's call; ? = inconclusive; . = no result shown.

SMILES	esBAF inh	Vif imaging	HSF1 inh	HSF1 activator	esBAF Ring1 qPCR	Fgf4 repress	esBAF Bmi1 qPCR	A549 tox SP	HepG2 cytotox SP	HEK293 tox SP
COc1ccc(C(=O)N2CCc3ccccc32)cc1	68.3*	-1.0	4.8	17.1	0.968	0.882	1.51	-4.2	-8.5	-5.9
Cc1ccc(NC(=O)CN2C(=O)N/C(=C/c3ccccc3OCc3cccc(C(=O)O)c3)C2=O)cc1	39.5	7.7	-16.6	-33.0	1.18	0.838	1.22	-8.0	-0.2	-7.0
CC1CCCN(C(=O)CNC(=O)c2sc3ccccc3c2Cl)C1 (stereo unspecified)	82.5*	-11.8	.	.	0.95	0.995	1.25	-0.2	1.5	-7.0
O=C(CCCc1ccccn1)c1ccc(-c2ccccc2)cc1	54.9*	-14.8	.	.	1.16	?	1.84	-5.1	-13.6	-5.6
COc1ccc(NC(=O)Nc2cc(C)ccc2F)cc1	123.1*	-5.2	17.7	9.9	0.909	0.929	1.63	-19.4	-34.0	-25.4
Nc1nc(SCc2ccccc2)c2ncn(C3CCCCC3)c2n1	84.6*	-7.8	.	.	0.993	0.78*	1.46	1.5	21.2	-10.0
N/C(=N\OC(=O)C1CCCCC1)c1ccc(Cl)cc1	65.3*	-4.3	39.5	84.5*	0.968	1.03	1.62	-9.6	-25.1	-7.3
C[C@H](CO)N1C[C@H](C)[C@H](CN(C)C(=O)Cc2ccccc2)OCCCC[C@H](C)Oc2ccc(NC(=O)c3ccncc3)cc2C1=O	0.8	.	.	.	.	.	.	.	.	.
Cc1ccc(C(=O)N2CCc3ccccc32)cc1C	52.2*	-2.1	.	.	1.25	0.996	1.54	9.5	19.0	-6.1
C/C(=N\O)c1ccc2c3ccccc3n(C)c2c1	58.0*	15.7	7.4	26.5	1.24	0.983	1.01	-12.9	3.0	-9.9
CN1c2ccc(C#Cc3cccnc3)cc2[C@H]2[C@H](CCN2S(=O)(=O)c2cccc(F)c2)[C@@H]1CO	1.3	.	.	.	.	.	.	.	.	.
CCCCOC(=O)c1ccc(O)cc1	-11.8	-2.1	0.3	18.3	.	.	.	.	.	.
CNC(=O)c1ccc(-c2cc3onc(-c4ccccc4)c3c(=O)n2C)cc1	81.2*	-8.1	.	.	0.924	0.882	1.48	-10.1	14.9	-1.8
Cc1ccc(NC(=O)Nc2ccc(F)c(Cl)c2)cc1	64.4*	-9.0	11.8	25.3	0.944	1.31	1.55	-9.2	-18.2	-33.2
COc1ccc(CN(C)C[C@H]2OCCCC[C@@H](C)Oc3ccc(NC(=O)Nc4ccc(OC)cc4)cc3C(=O)N([C@H](C)CO)C[C@H]2C)cc1	-3.7	.	.	.	.	.	.	.	.	.
CNc1cncc(-c2cccc(OC)c2F)n1	63.3*	-8.2	.	.	1.18	?	1.41	-2.5	-8.0	4.3
Cc1ccc(Cn2ncc3c(N4CCN(c5ccc(C)cc5)CC4)ncnc32)cc1	-1.3	.	28.4	38.0	.	.	.	.	.	.
Cc1cc(NC(=O)C(C)C)ncc1NC(=O)c1ccco1	7.3	-6.6	-7.7	19.9	.	.	.	.	.	.
COc1ccc(CCC(=O)N2CCc3ccccc32)cc1	62.8*	-1.7	33.2	29.2	1.09	0.907	1.39	-4.6	-1.6	-11.2
C[C@@H]1CN([C@@H](C)CO)C(=O)Cc2cc(NC(=O)Nc3ccc4c(c3)OCO4)ccc2O[C@H]1CN(C)C(=O)Nc1ccccc1	8.1	.	.	.	.	.	.	.	.	.
CN(C)c1ccc(C=Cc2nccc3ccccc23)cc1	70.1*	.	.	.	1.46	1.07	4.22	-47.7	-74.5*	-63.1*
Clc1ccc(-c2nnc(-c3cccc4ccccc34)o2)cc1	71.0*	4.4	.	.	1.34	0.997	1.56	-6.3	45.1	-6.2
CC(=O)NC[C@H]1[C@H](c2ccc(-c3ccccc3)cc2)[C@@H](CO)N1C(=O)C1CC1	-3.5	.	.	.	.	.	.	.	.	.
CC(=O)Nc1ccc(-c2nc3c(C)cccc3[nH]2)cc1	60.1*	3.4	-31.5	-47.9	1.3	0.858	1.83	-5.8	-1.2	-2.0
COc1ccc(-c2csc(Nc3cc(C)ccn3)n2)cc1C	46.4*	-16.5	17.3	21.2	1.27	?	1.39	-5.7	-19.7	-8.5
Cc1cccc(C)c1NC(=S)NC(=O)c1ccc(Br)o1	1.1	4.9	3.6	-2.8	.	.	.	.	.	.

Assay outcomes as filed in PubChem.
